# Experimental data taken from PubChem BioAssay (EPA / NIEHS).
# Where “and” joins values, the source holds several entries; their conditions need not be identical. Equal values may be shown once. Where a structure was tested more than once in an assay, its records may differ in their call. Calls of active or inactive are those of the source. Rule for the calls: active = hit-call score of the fitted dose curve at least 0.9, where 1 is the maximum; inactive = score below 0.9.
# How the values were obtained:
# [1] = BSK_hDFCGF_SRB: Viability Assessment in the BioMAP Diversity Plus: hDFCGF Assay (AID 2283061); conditions: primary human foreskin fibroblasts;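 note: cells exposed to compound for 24 h before the read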
# Procedure, shortened: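 SRB-based viability read on primary human skin fibroblasts at 24 h: TCA fixation, 0.1% dye, 560 nm. Gain or loss of signal is fitted against the DMSO negative control.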
# [2] = read-out: TIMP metallopeptidase inhibitor 1 (TIMP1), TIMP1 (gene 7076); assay: BSK_hDFCGF_TIMP1: BioMAP Diversity Plus: hDFCGF Assay for TIMP metallopeptidase inhibitor 1 (TIMP1) Biomarker Activity (AID 2283062); conditions: primary human foreskin fibroblasts; actives raise or lower the signal
# Procedure, shortened: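 Bidirectional curve fitting against DMSO baseline yielded this endpoint, based on ELISA detection of TIMP-1 in primary human foreskin fibroblasts exposed to compound for 24 h.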
# [3] = read-out: Monokine induced gamma interferon (MIG), CXCL9 (gene 4283); assay: BSK_hDFCGF_MIG: BioMAP Diversity Plus: hDFCGF Assay for Monokine induced gamma interferon (MIG) Biomarker Activity (AID 2283063); conditions: primary human foreskin fibroblasts; actives raise or lower the signal
# Procedure, shortened: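 Endpoint derived by bidirectional fitting relative to DMSO; MIG quantified via ELISA in primary human foreskin fibroblasts harvested 24 h after dosing.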
# [4] = read-out: Matrix Metallopeptidase 1 (MMP1), MMP1 (gene 4312); assay: BSK_hDFCGF_MMP1: BioMAP Diversity Plus: hDFCGF Assay for Matrix Metallopeptidase 1 (MMP1) Biomarker Activity (AID 2283064); conditions: primary human foreskin fibroblasts; actives raise or lower the signal
# Procedure, shortened: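 Primary human foreskin fibroblasts exposed to chemicals for 24 h; MMP1 measured by ELISA. Cytotoxicity tracked by SRB staining in parallel cultures; bidirectional fit relative to DMSO.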
# [5] = read-out: Vascular cell adhesion molecule 1 (VCAM1), VCAM1 (gene 7412); assay: BSK_hDFCGF_VCAM1: BioMAP Diversity Plus: hDFCGF Assay for Vascular cell adhesion molecule 1 (VCAM1) Biomarker Activity (AID 2283065); conditions: primary human foreskin fibroblasts; actives raise or lower the signal;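 for AC50: VCAM-1 protein level quantified by ELISA after 24 h chemical exposure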
# Procedure, shortened: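 Measured after 24 h chemical treatment of primary human skin fibroblasts, VCAM-1 was detected by ELISA and concentration-response analysed in both directions versus DMSO vehicle.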
# [6] = read-out: Plasminogen activator inhibitor-1 (PAI1), SERPINE1 (gene 5054); assay: BSK_hDFCGF_PAI1: BioMAP Diversity Plus: hDFCGF Assay for Plasminogen activator inhibitor-1 (PAI1) Biomarker Activity (AID 2283066); conditions: primary human foreskin fibroblasts; actives raise or lower the signal
# Procedure, shortened: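 PAI-1 levels, determined by ELISA, served as the endpoint in human foreskin fibroblast cultures exposed to compound for 24 h, with DMSO as baseline.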
# [7] = read-out: Intercellular Adhesion Molecule 1 (ICAM1), ICAM1 (gene 3383); assay: BSK_KF3CT_ICAM1: BioMAP Diversity Plus: KF3CT Assay for Intercellular Adhesion Molecule 1 (ICAM1) Biomarker Activity (AID 2283067); conditions: primary human keratinocytes with fibroblasts; actives raise or lower the signal
# Procedure, shortened: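 Bidirectional curve fitting against a DMSO baseline was applied to ICAM-1 ELISA signal from primary human skin co-cultures harvested 24 h after treatment, with SRB staining of parallel wells for overt cytotoxicity.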
# [8] = read-out: Interferon-gamma inducible Protein 10 (IP10), CXCL10 (gene 3627); assay: BSK_KF3CT_IP10: BioMAP Diversity Plus: KF3CT Assay for Interferon-gamma inducible Protein 10 (IP10) Biomarker Activity (AID 2283068); conditions: primary human keratinocytes with fibroblasts; actives raise or lower the signal
# Procedure, shortened: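 In a primary skin co-culture of keratinocytes and fibroblasts, IP-10 is quantified by ELISA at 24 h after dosing. SRB staining of parallel wells monitors overt toxicity. Curves are fitted both directions against DMSO.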
# [9] = BSK_KF3CT_SRB: Viability Assessment in the BioMAP Diversity Plus: KF3CT Assay (AID 2283069); conditions: primary human keratinocytes with fibroblasts;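 note: total protein by sulforhodamine B staining as a cytotoxicity measure; read 24 h after compound addition; fitted for both signal gain and loss against DMSO baseline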
# Procedure, shortened: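 Human keratinocyte and foreskin fibroblast co-culture exposed to chemical for 24 h. Total protein measured in parallel cultures by 0.1% sulforhodamine B staining after 10% TCA fixation, read at 560 nm; bidirectional fit relative to DMSO.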
# [10] = read-out: Interleukin-1 alpha (IL1a), IL1A (gene 3552); assay: BSK_KF3CT_IL1a: BioMAP Diversity Plus: KF3CT Assay for Interleukin-1 alpha (IL1a) Biomarker Activity (AID 2283070); conditions: primary human keratinocytes with fibroblasts; actives raise or lower the signal
# Procedure, shortened: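 Primary human keratinocyte plus foreskin fibroblast co-culture, dosed and measured at 24 h in 96-well plates. IL-1a level quantified by ELISA; bidirectional fit relative to DMSO.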
# [11] = read-out: TIMP metallopeptidase inhibitor 2 (TIMP2), TIMP2 (gene 7077); assay: BSK_KF3CT_TIMP2: BioMAP Diversity Plus: KF3CT Assay for TIMP metallopeptidase inhibitor 2 (TIMP2) Biomarker Activity (AID 2283071); conditions: primary human keratinocytes with fibroblasts; actives raise or lower the signal
# Procedure, shortened: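 Keratinocyte–fibroblast co-culture, 24 h exposure; TIMP-2 ELISA, DMSO-normalised bidirectional fit. Parallel SRB (0.1%, TCA-fixed, 560 nm) total-protein staining gauges cytotoxicity.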
# [12] = read-out: Transforming growth factor beta 1 (TGFb1), TGFB1 (gene 7040); assay: BSK_KF3CT_TGFb1: BioMAP Diversity Plus: KF3CT Assay for Transforming growth factor beta 1 (TGFb1) Biomarker Activity (AID 2283072); conditions: primary human keratinocytes with fibroblasts; actives raise or lower the signal
# Procedure, shortened: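 Signal changes in either direction, relative to DMSO, define activity here. TGF-b1 is read by ELISA from a human keratinocyte-fibroblast co-culture 24 h post-dose.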
# [13] = read-out: C-C motif chemokine 2 (Homo sapiens) (UniProt P13500); assay: BSK_KF3CT_MCP1: BioMAP Diversity Plus: KF3CT Assay for Monocyte Chemoattractant Protein 1 (MCP1/CCL2) Biomarker Activity (AID 2283073); conditions: primary human keratinocytes with fibroblasts; actives raise or lower the signal
# Procedure, shortened: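 Biomarker MCP-1 is measured by ELISA in primary human keratinocytes co-cultured with foreskin fibroblasts, 24 h after chemical treatment; DMSO serves as the negative control and activity baseline.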
# [14] = read-out: Matrix Metallopeptidase 9 (MMP9), MMP9 (gene 4318); assay: BSK_KF3CT_MMP9: BioMAP Diversity Plus: KF3CT Assay for Matrix Metallopeptidase 9 (MMP9) Biomarker Activity (AID 2283074); conditions: primary human keratinocytes with fibroblasts; actives raise or lower the signal;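 for AC50: MMP9 protein level quantified by ELISA in the co-culture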
# Procedure, shortened: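 Human keratinocyte and foreskin fibroblast co-culture exposed to chemicals for 24 h; MMP9 biomarker measured by ELISA, bidirectional fitting relative to DMSO; cytotoxicity tracked by SRB total protein staining in parallel cultures.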
# [15] = read-out: urokinase plasminogen activator (uPA), PLAU (gene 5328); assay: BSK_KF3CT_uPA: BioMAP Diversity Plus: KF3CT Assay for urokinase plasminogen activator (uPA) Biomarker Activity (AID 2283075); conditions: primary human keratinocytes with fibroblasts; actives raise or lower the signal
# Procedure, shortened: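 Primary human keratinocyte/foreskin fibroblast co-culture exposed to chemical; uPA measured by ELISA at 24 h. Bidirectional fit versus DMSO, with parallel SRB total-protein staining for cytotoxicity.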
# CD40, CD40 (gene 958) = assay: BSK_LPS_CD40: BioMAP Diversity Plus: LPS Assay for CD40 Biomarker Activity (AID 2283076); conditions: primary human HUVEC with PBMC; actives raise or lower the signal
# Procedure, shortened: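 Using a multiplexed primary human co-culture (umbilical vein endothelium plus PBMC), CD40 was read by ELISA 24 h after dosing, with cytotoxicity tracked by sulforhodamine B staining of parallel cultures and activity fitted bidirectionally versus DMSO.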
# [16] = read-out: E-selectin (Homo sapiens) (UniProt P16581); assay: BSK_LPS_Eselectin: BioMAP Diversity Plus: LPS Assay for Eselectin Biomarker Activity (AID 2283077); conditions: primary human HUVEC with PBMC; actives raise or lower the signal
# Procedure, shortened: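 Dose chemical onto LPS-driven HUVEC/PBMC co-culture; after 24 h, run ELISA for E-selectin; fit up- and down-going responses relative to DMSO control.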
# [17] = read-out: Interleukin-8 (IL8), CXCL8 (gene 3576); assay: BSK_LPS_IL8: BioMAP Diversity Plus: LPS Assay for Interleukin-8 (IL8) Biomarker Activity (AID 2283078); conditions: primary human HUVEC with PBMC; actives raise or lower the signal
# Procedure, shortened: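 In this LPS system, chemical-treated human umbilical vein endothelium/PBMC co-cultures were harvested at 24 h for IL-8 ELISA.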
# [18] = BSK_LPS_SRB: Viability Assessment in the BioMAP Diversity Plus: LPS Assay (AID 2283079); conditions: primary human HUVEC with PBMC;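 note: total protein by sulforhodamine B absorbance as a cytotoxicity measure; measured one day after compound addition; fitted in both directions against DMSO so loss or gain of signal counts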
# Procedure, shortened: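 Cytotoxicity endpoint in human endothelial–PBMC co-culture: 24 h exposure, then SRB (0.1%) staining, 560 nm read.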
# [19] = read-out: Interleukin-1 alpha (IL1a), IL1A (gene 3552); assay: BSK_LPS_IL1a: BioMAP Diversity Plus: LPS Assay for Interleukin-1 alpha (IL1a) Biomarker Activity (AID 2283080); conditions: primary human HUVEC with PBMC; actives raise or lower the signal
# Procedure, shortened: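 Primary human HUVEC and PBMC co-culture stimulated with LPS is dosed and harvested at 24 h. Both increases and decreases in ELISA-measured IL-1a are scored relative to DMSO.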
# Chain of E-selectin (Homo sapiens) (P16581 whole entry, looked up): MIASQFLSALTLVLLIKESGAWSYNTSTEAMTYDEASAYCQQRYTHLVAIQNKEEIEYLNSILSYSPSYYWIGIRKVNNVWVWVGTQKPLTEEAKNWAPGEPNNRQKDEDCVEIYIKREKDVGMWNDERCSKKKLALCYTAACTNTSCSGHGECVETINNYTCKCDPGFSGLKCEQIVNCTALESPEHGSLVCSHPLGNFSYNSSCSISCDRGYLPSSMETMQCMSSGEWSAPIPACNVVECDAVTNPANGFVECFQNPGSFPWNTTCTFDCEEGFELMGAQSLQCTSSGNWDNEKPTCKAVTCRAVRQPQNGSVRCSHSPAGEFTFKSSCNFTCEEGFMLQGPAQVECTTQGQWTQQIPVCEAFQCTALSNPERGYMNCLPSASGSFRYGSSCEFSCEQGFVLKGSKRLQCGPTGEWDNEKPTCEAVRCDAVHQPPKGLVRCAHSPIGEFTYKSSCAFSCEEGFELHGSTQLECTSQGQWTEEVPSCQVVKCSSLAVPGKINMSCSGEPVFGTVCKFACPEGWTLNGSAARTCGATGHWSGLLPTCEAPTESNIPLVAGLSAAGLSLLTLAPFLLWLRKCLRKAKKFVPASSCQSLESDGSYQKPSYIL
smiles,measurement,setting,value
OCCC(F)(F)C(F)(F)C(F)(F)C(F)(F)C(F)(F)C(F)(F)F,AC50,[1],51.3 µM (active) and 46.8 µM (active)
same,outcome,[1],inactive
same,AC50,[2],53.1 µM (active) and 47.1 µM (active)
same,outcome,[2],inactive
same,AC50,[3],55.4 µM (active) and 54.7 µM (active)
same,outcome,[3],inactive
same,AC50,[4],55.1 µM (active)
same,outcome,[4],inactive
same,AC50,[5],30 µM (active) and 47.4 µM (active)
same,outcome,[5],inactive
same,AC50,[6],53.5 µM (active) and 55.3 µM (active)
same,outcome,[6],inactive
same,outcome,[7],inactive
same,outcome,[8],inactive
same,outcome,[9],inactive
same,outcome,[10],inactive
same,outcome,[11],inactive
same,outcome,[12],inactive
same,outcome,[13],inactive
same,outcome,[14],inactive
same,outcome,[15],inactive
same,AC50,"CD40, CD40 (gene 958)",40.8 µM (active)
same,outcome,"CD40, CD40 (gene 958)",inactive
same,outcome,[16],inactive
same,outcome,[17],inactive
same,AC50,[18],45.8 µM (active)
same,outcome,[18],inactive
same,outcome,[19],inactive
CN1CCN(c2ccccc2/C=C2\SCCN(c3ccc(Cl)c(Cl)c3)C2=O)CC1,AC50,[1],28.3 µM (active)
same,AC50,[2],33.7 µM (active)
same,AC50,[3],39 µM (active)
same,AC50,[4],38 µM (active)
same,AC50,[5],31.8 µM (active)
same,AC50,[6],9.63 µM (active)
same,AC50,[7],31.8 µM (active)
same,AC50,[8],28.5 µM (active)
same,AC50,[9],30.8 µM (active)
same,AC50,[10],30.6 µM (active)
same,AC50,[11],28.1 µM (active)
same,AC50,[12],29.1 µM (active)
same,AC50,[13],32.4 µM (active)
same,AC50,[14],26.8 µM (active)
same,AC50,[15],30.1 µM (active)
same,AC50,"CD40, CD40 (gene 958)",7.34 µM (active)
same,outcome,[16],inactive
same,AC50,[17],20 µM (active)
same,AC50,[18],16.3 µM (active)
same,AC50,[19],20 µM (active)
CCc1ccc(CCOc2ccc(CC3SC(=O)NC3=O)cc2)nc1 (stereo not given),outcome,[1],inactive
same,outcome,[2],inactive
same,outcome,[3],inactive
same,outcome,[4],inactive
same,outcome,[5],inactive
same,outcome,[6],inactive
same,outcome,[7],inactive
same,outcome,[8],inactive
same,outcome,[9],inactive
same,outcome,[10],inactive
same,outcome,[11],inactive
same,outcome,[13],inactive
same,outcome,[14],inactive
same,outcome,[15],inactive
same,outcome,"CD40, CD40 (gene 958)",inactive
same,outcome,[16],inactive
same,outcome,[17],inactive
same,outcome,[18],inactive
same,outcome,[19],inactive
Cc1cc(C)c(O)c(C)c1,outcome,[1],inactive
same,outcome,[2],inactive
same,outcome,[3],inactive
same,outcome,[4],inactive
same,outcome,[5],inactive
same,outcome,[6],inactive
same,outcome,[7],inactive
same,outcome,[8],inactive
same,outcome,[9],inactive
same,outcome,[10],inactive
same,outcome,[11],inactive
same,outcome,[12],inactive
same,outcome,[13],inactive
same,outcome,[14],inactive
same,outcome,[15],inactive
same,outcome,"CD40, CD40 (gene 958)",inactive
same,outcome,[16],inactive
same,outcome,[17],inactive
same,outcome,[18],inactive
same,outcome,[19],inactive
COC(=O)CCCCC(=O)OC,outcome,[1],inactive
same,outcome,[2],inactive
same,outcome,[3],inactive
same,outcome,[4],inactive
same,outcome,[5],inactive
same,outcome,[6],inactive
same,outcome,[7],inactive
same,outcome,[8],inactive
same,outcome,[9],inactive
same,outcome,[10],inactive
same,outcome,[11],inactive
same,outcome,[13],inactive
same,outcome,[14],inactive
same,outcome,[15],inactive
same,outcome,"CD40, CD40 (gene 958)",inactive
same,outcome,[16],inactive
same,outcome,[17],inactive
same,outcome,[18],inactive
same,outcome,[19],inactive
NC(=O)N(O)[C@@H]1C=C[C@H](Oc2cccc(Oc3ccc(F)cc3)c2)C1,outcome,[1],inactive
same,outcome,[2],inactive
same,outcome,[3],inactive
same,outcome,[4],inactive
same,AC50,[5],8.65 µM (active)
same,outcome,[6],inactive
same,outcome,[7],inactive
same,AC50,[8],20 µM (active)
same,outcome,[9],inactive
same,outcome,[10],inactive
same,outcome,[11],inactive
same,outcome,[13],inactive
same,outcome,[14],inactive
same,outcome,[15],inactive
same,outcome,"CD40, CD40 (gene 958)",inactive
same,outcome,[16],inactive
same,outcome,[17],inactive
same,AC50,[18],3.97 µM (active)
same,outcome,[19],inactive
